Source: PubChem (National Center for Advancing Translational Sciences (NCATS))
KDM5B inh: blocks human KDM5B histone demethylase activity; KDM5B demethylase, FDH-coupled NADH fluorescence (FDH is formaldehyde dehydrogenase); AID 1347165; 2.6% of 220,000 active; Potency, µM (top dose mostly 57.7 µM), actives largely listed as inhibitors; active = well fitted inhibition curve with a large enough effect; also: nearly all actives have a fitted effect of over 70% in size
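KDM5BΔAP (200 nM final) in 50 mM HEPES pH 7.5, 0.01% Tween-20 was preincubated 10 min at RT with compound over a concentration range. Substrate mix (H3K4me3 12.5 µM, α-KG 25 µM, Fe²⁺, ascorbate, NAD⁺, FDH) was added, and NADH fluorescence change over 30 min gave dose-response curves.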
A number is an active result. The sample as a whole holds a higher share of hits than the screen did.

How did CCn1ccc(C(=O)N2C[C@@H](Oc3ccccc3)C[C@H]2C(=O)NC2CC2)n1 do in these assays?
KDM5B inh: inactive

How did CC1(C(=O)NCCCn2ccnc2)CCCc2cnc(Nc3ccccc3)nc21 (stereo not given) do in these assays?
KDM5B inh: inactive

What do the screens show for `COCCCNc1ccnc(-c2nnc(C)n2-c2ccccc2)c1`?
KDM5B inh: inactive

Results for Cc1ccc2occ(CC(=O)Nc3sc4c(c3C(=O)NCc3ccco3)CCCC4)c2c1 ?
KDM5B inh: inactive

Results for Cc1cc(C(=O)NC2CCCC2)c2c(C3CCCN3)noc2n1 (stereo not given) ?
KDM5B inh: inactive

Results for O=C(C1COc2ccccc2C1)N1CCC(n2c(=O)[nH]c3ccccc32)CC1 (stereo not given) ?
KDM5B inh: inactive

How did CCOc1ccccc1C(=O)NCc1nnc2ccc(-c3ccc(C)c(C)c3)nn12 do in these assays?
KDM5B inh: 32µM

How did O=C(c1ccc(Cl)cc1)N1CC2(CCN(CC3CC3)C2)OCc2ccccc21 (stereo not given) do in these assays?
KDM5B inh: inactive

Results for CN1CCN(C(=O)C2(C)CCCc3cnc(Nc4ccccc4)nc32)CC1 (stereo not given) ?
KDM5B inh: inactive

Results for CC(=O)N1CC2(Cc3ccccc3N(C(C)=O)C2)C1 ?
KDM5B inh: inactive

Results for Cc1cccc(C(=O)OCc2cc(=O)n3nc(C4CCCCC4)sc3n2)c1 ?
KDM5B inh: inactive

What do the screens show for `CC1(CCc2ccccc2)NC(=O)N(NC(=O)c2nn(-c3ccccc3)c(=O)c3ccccc23)C1=O` (stereo not given)?
KDM5B inh: inactive

How did Cc1ccc(-n2nnnc2SCc2cc(=O)oc3c(C)c(C)ccc23)cc1 do in these assays?
KDM5B inh: inactive

Results for COc1ccccc1N1CCN([C@H]2[C@@H]3OC[C@@H](O3)[C@@H](NCc3ccc(-c4ccccc4)cc3)[C@@H]2O)CC1 ?
KDM5B inh: inactive

How did Cc1ccc2oc(=O)cc(CN3CCN(c4ccccc4)CC3)c2c1 do in these assays?
KDM5B inh: inactive

What do the screens show for `Cc1nn(C(=O)CCCC(=O)N2CCC(CCOc3ccccc3)C2)c2ccccc12` (stereo not given)?
KDM5B inh: inactive

How did COc1cccc(-c2nc(-c3cc4ccccc4o3)cs2)c1OC do in these assays?
KDM5B inh: inactive

How did Cc1ccc(NC(=O)N2CCCC(c3ccccc3)C2)cc1 (stereo not given) do in these assays?
KDM5B inh: inactive

How did COCc1cn2c(=O)n(C)cc(-c3ccc(OC)nc3)c2n1 do in these assays?
KDM5B inh: inactive

What do the screens show for `CCNc1ncc(C(=O)N(CCc2ccccc2)Cc2ccco2)cn1`?
KDM5B inh: 28.2µM

How did CCc1cc(Nc2ccccc2OC)n2ncnc2n1 do in these assays?
KDM5B inh: inactive

What do the screens show for `COc1ccccc1CNC(=O)C1CCN(C(=O)N2CC3CC(C2)[C@H]2CCCC(=O)N2C3)CC1` (stereo not given in full)?
KDM5B inh: inactive

How did COc1cccc2cc(CC(=O)c3ccc(C)cc3C)c(=O)oc12 do in these assays?
KDM5B inh: inactive

What do the screens show for `O=C(O)C[C@@H]1CCN(C(=O)COc2ccccc2)C[C@@H]1CCN1CCCCC1`?
KDM5B inh: inactive

What do the screens show for `COC(=O)COc1cccn2c(=O)c(-c3cc(C)n(-c4ccc(Cl)c(Cl)c4)n3)c(C)nc12`?
KDM5B inh: 28µM

What do the screens show for `CS(=O)(=O)Nc1ccc(C2(C(=O)NCc3ccc(F)cc3Cl)CCCCC2)cc1`?
KDM5B inh: inactive

How did O=C(O)[C@H]1C[C@@H](C(=O)NCc2ccccn2)CN(CC2CC2)C1 do in these assays?
KDM5B inh: inactive

What do the screens show for `COC(=O)C1Cc2c([nH]c3ccccc23)C2(CCN(Cc3ccccc3)CC2)N1` (stereo not given)?
KDM5B inh: inactive

How did Cc1sc2ncn(Cc3noc(-c4cccs4)n3)c(=O)c2c1C do in these assays?
KDM5B inh: inactive

Results for CCn1cc(-c2ccc(Cl)cc2)cc1C(=O)NCC(=O)OC ?
KDM5B inh: inactive

What do the screens show for `CC(=O)N1CCCC2(C1)CN(C)c1ccc(C(=O)NCC(C)C)cc12` (stereo not given)?
KDM5B inh: 31.6µM

What do the screens show for `O=C(CC1CCCN(c2cnn(CC3CC3)c(=O)c2)C1)NC1CC1` (stereo not given)?
KDM5B inh: inactive

How did Cc1cc(C(=O)NC2CC2)c2c(C3CCCN3)noc2n1 (stereo not given) do in these assays?
KDM5B inh: inactive

Results for CC(C)c1nc(CNC(=O)c2ccc(NC3CCCCC3)nc2)no1 ?
KDM5B inh: 22µM

Results for O=C(/C=C/c1ccc(F)cc1)c1cccc(N2CCOCC2)c1 ?
KDM5B inh: inactive

What do the screens show for `O=C1NCCCCCCN(C(=O)CC2CCCCC2)[C@H]2C[C@H](c3nc(-c4cccnc4)no3)C[C@@H]12`?
KDM5B inh: inactive

Results for O=C(CSC1CCc2ccccc2NC1=O)Nc1ccc(CCO)cc1 (stereo not given) ?
KDM5B inh: inactive

Results for Cc1ccc2c(C(=O)N3CCOCC3)cnn2c1 ?
KDM5B inh: 32µM

How did O=C(C[C@@H]1O[C@H](CNCc2ccc(F)cc2)[C@@H](O)[C@H]1O)NCc1cccnc1 do in these assays?
KDM5B inh: inactive

Results for COCc1ccc2c(c1)c(OC(C)(C)C(=O)N1CC(O)C1)nn2CCC(C)C ?
KDM5B inh: 35µM

What do the screens show for `Cc1ccc(NC(=O)CN2C(=O)NC(c3ccc(Cl)cc3)C3=C2COC3=O)cc1` (stereo not given)?
KDM5B inh: inactive

Results for O=C(CCc1cc2ccccc2[nH]c1=O)NCCCN1CCCC1=O ?
KDM5B inh: inactive

What do the screens show for `Cn1cc(C(=O)N2CCOc3c(O)cc(-c4csc5ccccc45)cc3C2)cn1`?
KDM5B inh: inactive

What do the screens show for `CCN(CC)C(=S)SCC(=O)NC(=O)NC1CCCC1`?
KDM5B inh: inactive

What do the screens show for `O=C1NCCCCCCN(Cc2ccncc2)[C@@H]2CN(C(=O)NC3CCCCC3)CC[C@@H]12`?
KDM5B inh: inactive

How did CCn1cc(Br)c(C(=O)Nc2ccc(F)cc2F)n1 do in these assays?
KDM5B inh: inactive

What do the screens show for `O=C(Cc1ccc(F)cc1)NCCc1cnc[nH]1`?
KDM5B inh: inactive

What do the screens show for `Cn1ncc(N2CCC(CNC(=O)c3cn4cccnc4n3)C2)cc1=O` (stereo not given)?
KDM5B inh: 28µM

What do the screens show for `COC(=O)N1CCn2ncc(C(=O)Nc3ccc(Cl)cc3Cl)c2C1`?
KDM5B inh: inactive

Results for O=C(O)/C=C/c1ccccc1OCc1ccccc1 ?
KDM5B inh: inactive

Results for O=C(Nc1ccc(F)c(F)c1)N1CCc2c(c3ccccc3n2CC2CC2)C1 ?
KDM5B inh: 22µM

What do the screens show for `Cc1ccc(S(=O)(=O)c2nc(-c3ccco3)oc2N2CCN(C)CC2)cc1`?
KDM5B inh: inactive

Results for CCC(CC)C(=O)N[C@H]1CCN2C(=O)c3cc(-c4cc(Cl)ccc4OC)ccc3NC(=O)[C@@H]2C1 ?
KDM5B inh: inactive

Results for COc1cccc(CNC(=O)[C@@H]2C[C@@H](O)CN2C2CCN(C(=O)c3ccc(OC)c(F)c3)CC2)c1 ?
KDM5B inh: inactive

What do the screens show for `O=C(Nc1ccc(Oc2ccccc2)cc1)O[C@@H]1CO[C@H]2[C@@H]1OC[C@@H]2NC(=S)Nc1cccc2ccccc12`?
KDM5B inh: 32µM

How did Cc1ccc(Cn2ccn(Cc3cccc(C(F)(F)F)c3)c(=O)c2=O)cc1 do in these assays?
KDM5B inh: inactive

Results for COc1ccc2[nH]c3c(c2c1)CCNC31CCN(C(=O)c2ccccn2)CC1 ?
KDM5B inh: inactive
